Source: PubChem BioAssay
A549 tox – kills or reduces viability of A549 cells in Nrf2 counter-screen | Potency, µM (titrated, usually from 46 µM), actives largely listed as inhibitors | AID 504648 | actives 0.16% (n = 390,000) | A549 ARE-Fluc cells, CellTiter-Fluor viability, 18-24 h
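A549 ARE-Fluc cells in 5% FBS OPTI-MEM, 5000 cells/well, rested 2 h then exposed to compounds in concentration-response for 18-24 h at 37 °C. Viability by CellTiter-Fluor fluorescence (Ex 405/Em 525) after 30 min; luciferase luminescence (BugLite, 15 min, RT) read afterwards.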
Rango dissoc inh – prevents RanGTP from dissociating the Rango-importin beta complex. O95149+P62826. Biochemical FRET Rango-importin beta, RanGTP-induced dissociation. AID 540253. actives 0.071% (n = 340,000). Potency, µM (titrated, usually from 46.1 µM); calls by dose curve; also: nearly all actives have a fitted effect of over 45% in size
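Rango (0.1 uM)–importin beta (0.25 uM) complex; RanGTP-RCC1 trigger; 45 min RT; CFP/YFP FRET read.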
Nrf2 block – inhibitors of Nrf2 signaling; A549 ARE-Fluc reporter, luciferase luminescence, 18-24 h; Potency, µM (doses to about 46 µM), most hits filed as inhibitors; actives 2.1% (n = 360,000); also: nearly all actives have a fitted effect of over 60% in size
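Concentration-response testing used A549 ARE_Fluc cells at 5000 cells/well. Following an 18-24 h compound incubation, viability was read by fluorescence (Ex 405/Em 525) and luciferase output by luminescence.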
Rango-impB inh – inhibitors of Rango-importin beta complex formation. Rango CFP/YFP FRET sensor + importin beta, 45 min. Potency, µM (titrated, usually from 92.2 µM). Q14974. actives 0.031% (n = 340,000); calls by dose curve; also: nearly all actives have a fitted effect of over 15% in size
Target sequence (Q14974 whole entry, looked up): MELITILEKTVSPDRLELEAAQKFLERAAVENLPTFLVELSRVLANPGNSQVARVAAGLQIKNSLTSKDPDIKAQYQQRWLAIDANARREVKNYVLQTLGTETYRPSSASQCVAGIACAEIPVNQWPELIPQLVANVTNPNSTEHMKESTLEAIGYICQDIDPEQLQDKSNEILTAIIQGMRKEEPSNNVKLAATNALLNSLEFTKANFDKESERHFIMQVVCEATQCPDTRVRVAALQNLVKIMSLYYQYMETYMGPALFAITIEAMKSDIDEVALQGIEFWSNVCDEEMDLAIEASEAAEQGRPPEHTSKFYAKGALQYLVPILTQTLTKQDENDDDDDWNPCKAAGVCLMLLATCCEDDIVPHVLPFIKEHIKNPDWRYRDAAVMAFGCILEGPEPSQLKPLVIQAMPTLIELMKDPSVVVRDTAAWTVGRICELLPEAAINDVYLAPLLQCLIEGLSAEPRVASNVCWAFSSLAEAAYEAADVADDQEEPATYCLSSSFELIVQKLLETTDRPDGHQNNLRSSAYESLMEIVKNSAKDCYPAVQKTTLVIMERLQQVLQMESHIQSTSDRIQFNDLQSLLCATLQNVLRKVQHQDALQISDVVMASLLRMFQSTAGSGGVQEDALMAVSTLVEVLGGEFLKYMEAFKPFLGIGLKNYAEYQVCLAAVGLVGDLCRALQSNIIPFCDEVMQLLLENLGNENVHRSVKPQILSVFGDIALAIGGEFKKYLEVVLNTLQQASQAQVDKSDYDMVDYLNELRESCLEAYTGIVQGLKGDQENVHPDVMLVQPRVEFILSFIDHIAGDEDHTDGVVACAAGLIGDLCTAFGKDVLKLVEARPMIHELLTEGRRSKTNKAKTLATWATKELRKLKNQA
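FRET biosensor Rango (snurportin 1 IBB between N-terminal EYFP and C-terminal Cerulean), 50 nM in PBS/1 mM DTT/0.02% Tween-20/0.1% BSA, preincubated 5 min RT with compound; 0.125 microM importin beta added, 45 min RT, CFP/YFP FRET ratio read.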
Nrf2 ARE act – Nrf2 pathway activation | AREc32 ARE-luciferase reporter (MCF7-derived line), luminescence, 24 h | Potency, µM (series often up to 46.1 µM), actives largely listed as activators | actives 0.31% (n = 410,000) | AID 624171; also: nearly all actives have a fitted effect of over 65% in size
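ARE activation measured as luciferase luminescence (Steady-Glo, 30 min RT) in AREc32_Fluc cells after 24 hr compound exposure at 37 deg C, 5% CO2; cells seeded overnight at 1000/well in OPTI-MEM, 5% FBS.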
A number is an active result; [ ] = remark or other dose. Only some compounds are listed: those with a hit (about 2.3% of all), similar ones and a draw of the others. Unless noted, calls follow the shape of the dose curve; as a rule, active = well fitted curve in the direction sought with a large enough effect; inconclusive = small, poorly fitted or top-dose-only effect, or another doubt; inactive = no such curve, though single readings can be large; an effect the other way counts as inactive or inconclusive.

How did CC(C)C[C@H](NC(=O)c1nc[nH]c1C(=O)NCC(=O)OC(C)(C)C)C(=O)OC(C)(C)C do in these assays?
A549 tox: inactive; Rango dissoc inh: inactive; Nrf2 block: inconclusive; Rango-impB inh: inactive; Nrf2 ARE act: inactive

Results for Cc1ccc(O)c(NC(=O)c2noc3c2CCCC3)c1 ?
A549 tox: inactive; Nrf2 block: inactive; Nrf2 ARE act: 7.94µM

What do the screens show for `COc1ccc(Br)cc1C1Nc2cccc3cccc(c23)N1`?
A549 tox: inactive; Rango dissoc inh: inactive; Nrf2 block: inactive; Rango-impB inh: inactive; Nrf2 ARE act: 13µM

Results for COc1ccc(-c2csc(N3CCN(c4cc(C)nc5ccccc45)CC3)n2)cc1OC ?
A549 tox: 21µM; Rango dissoc inh: inactive; Nrf2 block: 13µM; Rango-impB inh: inactive; Nrf2 ARE act: inactive

What do the screens show for `CN(C)c1ccc(C=C2C=Cc3ccccc32)cc1`?
A549 tox: inactive; Rango dissoc inh: inactive; Nrf2 block: inconclusive; Rango-impB inh: inactive; Nrf2 ARE act: inactive

Results for Cc1cc(S(=O)(=O)NCCc2csc(-c3cccc(F)c3)n2)ccc1F ?
A549 tox: inactive; Nrf2 ARE act: inactive

Results for O=C(CSc1ccc2c(c1)OCCO2)Nc1ccc2c(c1)OCO2 ?
A549 tox: inactive; Rango dissoc inh: inactive; Nrf2 block: inconclusive; Rango-impB inh: inactive; Nrf2 ARE act: inactive

Results for CN(C(=O)C(C)(C)C)c1ccc(OCC(=O)N2CCc3ccccc3C2)cc1 ?
A549 tox: inactive; Rango dissoc inh: inactive; Nrf2 block: 10µM; Rango-impB inh: inactive; Nrf2 ARE act: inactive

How did CC(C)CNC(=S)N1CCN(c2nc(-c3ccc(Cl)cc3)cs2)CC1 do in these assays?
A549 tox: inactive; Rango dissoc inh: inactive; Nrf2 block: 18µM; Rango-impB inh: inactive; Nrf2 ARE act: inactive

How did COc1ccc(-c2nc(-c3ccc(NC(=O)c4ccncc4)cc3)no2)cc1OC do in these assays?
A549 tox: inactive; Rango dissoc inh: inactive; Nrf2 block: 13µM; Rango-impB inh: inactive; Nrf2 ARE act: inactive

Results for CCC(C)NC(=O)Nc1ccc(Br)cc1 (centres undefined) ?
A549 tox: inactive; Rango dissoc inh: inactive; Nrf2 block: inconclusive; Rango-impB inh: inactive; Nrf2 ARE act: inactive

How did CCCOc1ccc(Cc2c(O)nc(SC)[nH]c2=O)cc1 do in these assays?
A549 tox: inactive; Rango dissoc inh: inactive; Nrf2 block: inactive; Rango-impB inh: inactive; Nrf2 ARE act: inactive[9.22 µM]

Results for CCOC(=O)c1cc2c(=Cc3ccc(N(C)C)cc3)c3ccccc3n2[n+]1C ?
A549 tox: inconclusive; Rango dissoc inh: inconclusive; Nrf2 block: 8.2µM; Rango-impB inh: inactive; Nrf2 ARE act: inactive

Results for O=C(Nc1ccc(Cl)cc1)c1sccc1-n1cccc1 ?
A549 tox: inactive; Rango dissoc inh: inactive; Nrf2 block: inconclusive; Rango-impB inh: inactive; Nrf2 ARE act: 11µM

Results for O=[N+]([O-])c1cc(C(F)(F)F)ccc1N1CCN(S(=O)(=O)c2ccc3c(c2)CCCC3)CC1 ?
A549 tox: inactive; Rango dissoc inh: inactive; Nrf2 block: 15µM; Rango-impB inh: inactive; Nrf2 ARE act: inactive

What do the screens show for `COc1ccc(N2CCN(C(=O)c3nn(-c4ccc(C)cc4)c(=O)n(C)c3=O)CC2)cc1`?
A549 tox: inactive; Nrf2 ARE act: inactive

Results for CN(Cc1ccccc1)Cc1nc2c(c(=O)n(C)c(=O)n2C)n1Cc1ccc(Cl)cc1 ?
Rango dissoc inh: inactive; Nrf2 block: 14.6µM; Rango-impB inh: inactive; Nrf2 ARE act: inactive

How did COc1cccc(C(=O)Nc2sc3c(c2C(=O)O)CCCC3)c1 do in these assays?
A549 tox: inconclusive; Rango dissoc inh: inactive; Nrf2 block: 5.8µM; Rango-impB inh: inactive; Nrf2 ARE act: inactive

How did Nc1ccc2c(c1)Cc1cc(Cl)c(Cl)cc1-2 do in these assays?
A549 tox: inactive; Rango dissoc inh: inactive; Nrf2 block: inconclusive; Rango-impB inh: inactive; Nrf2 ARE act: inactive

What do the screens show for `COc1ccccc1C(=O)NCCC(=O)Nc1ccc(S(=O)(=O)N2CCC(C)CC2)cc1`?
A549 tox: inactive; Rango dissoc inh: inactive; Nrf2 block: 11.6µM; Rango-impB inh: inactive; Nrf2 ARE act: inactive
